Screens: PubChem BioAssay, National Center for Advancing Translational Sciences (NCATS)
This is a sample that favours compounds with a hit; in the whole collection about 2.4% have one here.
D2 antagonist – antagonizes the human D2 dopamine receptor | P14416 | inhibition, % at 10 µM | AID 485344 | 340,000 tested, 2% active | HEK293 TREx D2 cells, calcium flux, dopamine EC80; in the data active means inhibition above about 30%; inactive means below that, where a call was filed; further: 0% is about no effect
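Calcium mobilization kinetics were recorded at 1 s intervals in tetracycline-induced HEK293 T-REx D2 cells, first for 180 s after compound addition and then 180 s after EC80 dopamine.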
D2 PAM-1 – positive allosteric modulators of human D2 dopamine receptor | AID 624464 | DiscoveRx D2 beta-arrestin cells, luminescence, 90 min; 100% = 57 uM dopamine signal | potentiation, % (no concentration beside the values) | P14416 | 360,000 tested, 0.23% active; in the data active means potentiation above about 50%; inconclusive means mostly about 30% to 49%
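PathHunter D2 cells, attached overnight at 37 deg C, received compound in DMSO plus dopamine at EC20 (50 nM final) for 90 min at 37 deg C. Beta-arrestin recruitment was read as luminescence after 1 h with detection reagent at ambient temperature.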
D2 ag-1 – D2 dopamine receptor (human) agonism; P14416; HEK293 T-REx D2 cells, calcium flux agonist mode; activation, % at 2 µM; 340,000 tested, 0.53% active;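 active means activation over 3 SD above normal in the single-dose calcium agonist read, cut at about 30% in these data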; further: 0% is about no effect
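Tetracycline-induced HEK293 T-REx cells with force-coupled D2 receptor, plated overnight at 30 C, loaded with no-wash calcium dye. After a 10 s baseline, compound was pin-added and calcium flux read kinetically for 180 s; calcium rises flagged agonists.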
D2 PAM-2 – D2 dopamine receptor (human) potentiation; HEK293 T-REx D2, calcium flux, EC20 dopamine potentiation; potentiation, % at 10 µM; P14416; 340,000 tested, 0.34% active; AID 485347;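 active means potentiation over 3 SD above the plate norm, cut at about 30% in these data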; further: 0% is about no effect
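Tetracycline-induced HEK293 T-REx cells force-coupled to calcium signalling expressed D2; compounds were pin-added after a 10 s baseline, read kinetically 180 s, then an EC20 dopamine challenge followed with a further 180 s calcium read.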
D2 ag-2 – activates the human D2 dopamine receptor; AID 624465; P14416; 360,000 tested, 0.084% active; activation, % (no concentration beside the values); DiscoveRx PathHunter D2 beta-arrestin, luminescence, 90 min; 100% = 57 uM dopamine signal; in the data active means activation above about 40%; inconclusive means between about 15% and that limit
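Agonist mode: compounds alone added to overnight-plated D2 PathHunter cells for 90 min at 37 C, with 57 uM final dopamine (EC100) defining full response. Beta-arrestin recruitment detected by chemiluminescent reagent, read after 1 h at ambient temperature.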
D3 ag – activates human D3 dopamine receptor beta-arrestin recruitment | 2,300 tested, 4% active | Potency, µM (series often up to 76.9 µM), inactives show at the highest dose activation, hits mostly activators | AID 720506 | shares compounds with D2 ag-1 | DiscoveRx D3 beta-arrestin cells, luminescence, 90 min;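 further: potency means the concentration at half of the fitted maximal effect; 100% = dopamine control response; nearly all actives have a fitted effect of over 70% in size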
Target sequence (P35462 whole entry, looked up): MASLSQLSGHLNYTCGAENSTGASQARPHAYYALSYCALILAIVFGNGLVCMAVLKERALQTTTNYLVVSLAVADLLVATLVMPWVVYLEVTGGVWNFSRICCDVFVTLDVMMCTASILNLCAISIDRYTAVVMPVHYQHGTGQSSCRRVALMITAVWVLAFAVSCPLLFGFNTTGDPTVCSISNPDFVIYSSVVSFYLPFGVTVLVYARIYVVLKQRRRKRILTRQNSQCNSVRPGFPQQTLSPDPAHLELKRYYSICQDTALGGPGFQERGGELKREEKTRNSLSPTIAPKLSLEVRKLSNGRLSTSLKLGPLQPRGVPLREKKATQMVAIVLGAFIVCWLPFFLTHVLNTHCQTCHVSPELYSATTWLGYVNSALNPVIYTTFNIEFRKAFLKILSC
D2 ag-3 – D2 receptor agonism, beta-arrestin counterscreen | shares compounds with D2 ag-1 | DiscoveRx PathHunter D2 beta-arrestin, luminescence, 90 min; response scale: percent relative to full dopamine signal | Potency, µM (titrated, usually from 76.9 µM), for inactives: at the top dose activation, actives largely listed as activators | 2,300 tested, 5.9% active; further: potency means the concentration at half of the fitted maximal effect; % of control where 0% means no effect; nearly all actives have a fitted effect of over 70% in size
Numbers without * were called inactive; ? = inconclusive; · = no result given. Unless noted, the call rests on the fitted dose curve; in most records, active means well fitted activation curve with a large enough effect; inconclusive means small, poorly fitted or top-dose-only effect; inactive means flat fitted curve, though single readings scatter.

SMILES | D2 antagonist | D2 PAM-1 | D2 ag-1 | D2 PAM-2 | D2 ag-2 | D3 ag | D2 ag-3
COc1ccc(-c2cc(C#N)nc(Cl)n2)cc1 | 26 | -4 | 3 | 5 | -2 | -15% | -3%
Cc1ccc(S(=O)(=O)c2nnn3c2nc(NCCCN2CCCC2=O)c2ccccc23)cc1C | 4 | -22 | 0 | -23 | -3 | · | ·
CCOC(=O)c1[nH]c2ccc(Br)cc2c1NC(=O)CCN1CCCC(C)(C)C1 | -4 | -29 | 60* | -18 | -6 | -13% | -3%
C=CCC(=O)NC1CC(C)(C)Cc2c1cnn2-c1ccc(C)cc1 (configuration not stated) | 14 | 0 | 72* | -20 | 4 | -8% | -5%
CCN(CC)CCCn1c(=S)[nH]c2ncccc2c1=O | 48* | 8 | 50* | -16 | 4 | -6% | 6%
O=C(CSc1nc(O)c(Cc2ccccc2)c(=O)[nH]1)N1CCOCC1 | 1 | -1 | 14 | -7 | -4 | · | ·
Cc1cccc(N=c2c([N+](=O)[O-])nn(-c3ccc(Cl)cc3)n2O)c1 | 10 | ? | 1 | 2 | 11 | · | ·
Cc1ccc(C(=O)N2CCC(c3c[nH]c4ccccc34)(c3c[nH]c4ccccc34)CC2)cc1 | · | · | -1 | 5 | · | · | ·
O=C(CCN1CCCC1Cc1ccccc1)c1ccc2c(c1)OCCO2 (configuration not stated) | 109* | -18 | 82* | -28 | 7 | ? | ?
COc1ccc(S(=O)(=O)Nc2cccc(N(C)S(C)(=O)=O)c2)cc1Br | -7 | 15 | 1 | -4 | -1 | · | ·
COc1ccc2c(c1)c(=O)c(C(=O)c1ccc(F)cc1)cn2CC(=O)Nc1ccc2c(c1)OCO2 | · | · | 0 | -18 | · | · | ·
COc1ccc2nc3ccccc3nc2c1NC(=O)c1ccc(Cl)cc1Cl | 6 | -25 | 29 | -3 | -7 | -6% | 15%
CCOC(=O)c1[nH]c(C)c(C(=O)NC(CC)Cc2ccccc2)c1C (configuration not stated) | · | · | 4 | 4 | · | · | ·
Cc1ccc(N/C(N)=N/c2nc3c(c(=O)[nH]2)CCCC3)c(C)c1 | -10 | -7 | -1 | -1 | 3 | · | ·
COc1cc(/C=C/C(O)=C/C(=O)/C=C/c2ccc(O)cc2)ccc1O | -12 | -6 | 48* | -12 | -5 | -8% | -4%
O=C(ONC1=NCCCCC1)c1ccc(Cl)cc1 | 7 | ? | 1 | 5 | ? | · | ·
Cc1[nH]nc2c1C(c1cccs1)C1=C(CC(C)(C)CC1=O)N2 (configuration not stated) | 30* | 3 | 36* | -6 | -2 | -1% | -4%
CC(=O)Nc1ccc(C2=CC(=O)CC(C)(C)C2)cc1 | -4 | -7 | -1 | 1 | -10 | -5% | -1%
COc1ccc(Nc2nc3c(S(=O)(=O)c4ccc(Br)cc4)nnn3c3ccsc23)c(OC)c1 | · | · | 0 | -7 | · | · | ·
Brc1ccc(CN2CCN(c3ccccn3)CC2)s1 | 69* | ? | 70* | -12 | 70* | ? | 3.5µM*
CCS(=O)(=O)c1ccc(O)c(NC(=O)/C=C/c2ccccc2)c1 | 9 | -14 | 0 | -12 | -5 | · | ·
COc1ccc(CCNC(=O)COC(=O)CCC(=O)c2cccs2)cc1OC | · | -6 | · | · | 2 | · | ·
COc1ccc(-c2nc3scc(CCNS(=O)(=O)c4ccc5c(c4)OCCO5)n3n2)cc1 | · | · | 0 | 17 | · | · | ·
COc1ccc(Cl)cc1NC(=O)CSc1ccc(-c2sc(C)nc2C)nn1 | · | · | 0 | -3 | · | · | ·
Fc1ccc(N2CCN(C3=Nc4cccc5cccc3c45)CC2)cc1 | 8 | -18 | -3 | -1 | -3 | · | ·
SMILES | D2 antagonist | D2 PAM-1 | D2 ag-1 | D2 PAM-2 | D2 ag-2 | D3 ag | D2 ag-3
O=C1c2ccccc2NC(c2ccccc2)N1NS(=O)(=O)c1ccccc1 (configuration not stated) | -15 | -10 | 0 | -1 | 0 | · | ·
Cc1nc(SCc2ccccc2)c([N+](=O)[O-])[nH]1 | 22 | -10 | 0 | -1 | -5 | -23% | -7%
Cc1c(Cl)cccc1NC(=O)CSC(C)c1nc2ccccc2c(=O)[nH]1 (configuration not stated) | 29 | -14 | -1 | 2 | -3 | -13% | -4%
CN1CCC(=O)N([C@H](CSc2ccccc2)c2ccccc2)CC1 | 6 | -18 | -1 | -18 | -3 | · | ·
O=C(NC(=S)Nc1ccc(Cl)c(C(=O)O)c1)c1cccc(COc2ccccc2)c1 | -1 | -14 | -1 | -8 | -2 | · | ·
COc1ccc(CCNC(=O)COC(=O)CSc2ccc(C(N)=O)cc2[N+](=O)[O-])cc1OC | · | 0 | · | · | 3 | · | ·
O=C(CN1CCN(c2ccc(O)cc2)CC1)Nc1ccc2c(c1)OCCCO2 | 1 | 15 | 35* | -12 | 7 | 40µM* | 35µM*
CCOC(=O)c1noc2nc(C)n(Cc3cccc(C#N)c3)c(=O)c12 | · | · | -2 | -2 | · | · | ·
CS(=O)(=O)N1CCN(c2ccccc2NC(=O)c2ccc(Cl)cc2)CC1 | -10 | 18 | 0 | -5 | 3 | · | ·
Cc1ccc(CN2CCN(Cc3cccn3-c3ccccn3)CC2CCO)cc1 (configuration not stated) | -6 | -13 | -1 | -18 | -2 | · | ·
CCOC(=O)c1c(-c2ccccc2)csc1NC(=O)c1cc(-c2cccc(OC)c2)on1 | · | · | · | -5 | · | · | ·
CC(C(=O)Nc1ccc(OCc2ccccc2)cc1)N1CCCC1 (configuration not stated) | 7 | 1 | 0 | -2 | 3 | · | ·
COc1ccc(C2C(=O)N(C3CCCCCC3)CC(=O)N2Cc2ccc(C)cc2)cc1 (configuration not stated) | · | · | 1 | -9 | · | · | ·
O=C(CCN1CCN(c2ccccc2)CC1)Nc1ccc2c(c1)OCO2 | 108* | -14 | 103* | -27 | ? | ? | ?
Cc1ccccc1NC(=O)c1c(C)oc2ccc(O)c(CN3CCC(C)CC3)c12 | · | · | 0 | 6 | · | · | ·
O=C(CSc1nc(=O)n(Cc2ccncc2)c2c1CCC2)Nc1ccc(F)cc1F | · | · | 0 | 0 | · | · | ·
COC(=O)C1=C(C(=O)OC)C(C(=O)OC)C(C(=O)OC)C(C(=O)OC)(C(=O)OC)C(C(=O)OC)=C1C(=O)OC (configuration not stated) | · | 8 | · | · | -4 | · | ·
CCCCSc1nnc2c(n1)OC(c1ccc(Br)s1)Nc1ccccc1-2 (configuration not stated) | · | · | -1 | -8 | · | · | ·
C/C(=N\NC(=O)c1nnn(-c2nonc2N)c1-c1ccc2c(c1)OCO2)c1cccs1 | 37* | -5 | 32* | 7 | -1 | -2% | -3%
